Holding throughout (conditions): concentration: 1 μM,replicates: in singlicate; n = 1
The subject of experiment [1] is CAMK1.
Experiment [2] concerns CAMK2A.
Experiment [3] has as its system CAMK2B.
For experiment [4], the system named is CAMK2D.
For experiment [5], the system named is CAMK2G.
Experiment [6] concerns CAMK4.
The test system of experiment [7] is CAMKK1.
Experiment [8] relates to CAMKK2.
For experiment [9], the system named is CASK.
The test system of experiment [10] is T1, CDC2L1.
T1 construct: gene CDK11B

The test system of experiment [11] is CDC2L2.
The test system of experiment [12] is T2, CDC2L5.
T2 construct: gene CDK13

The subject of experiment [13] is T3, CDK11.
T3 construct: gene CDK19

For experiment [14], the system named is CDK2.
Experiment [15] has as its system CDK3.
The test system of experiment [16] is CDK4-cyclinD1.
Experiment [17] deals with CDK4-cyclinD3.
Experiment [18] has as its system CDK4.
In experiment [19] the test system is CDK5.
In experiment [20] the test system is CDK7.

Molecules are shown by their SMILES.
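Also: KINOMEscan kinase panel screen.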

Take `CCn1c(-c2nonc2N)nc2cncc(CNC3CCNCC3)c21.Cl` [SB-747651]: the “%Inh” value in experiment [1] stood at 19%; in experiment [2], 0%; in experiment [3] it was 0%; in experiment [4] it was 5%; in [5], 17%; in experiment [6], 71%. The “%Inh” value is recorded as 1% in experiment [7]; 16% in experiment [8]; 16% in [9]; 0% in [10]; 0% in experiment [11]; 0% in experiment [12]. The “%Inh” value in experiment [13] came to 5%; in [14] it was 0%; in experiment [15], 11%; in experiment [16], 0%; in experiment [17], 14%; in [18] it was 33%. Also, the “%Inh” value in experiment [19] and in [20] was 0% in each case.
In the case of `CCn1c(-c2nonc2N)nc2cncc(Br)c21` [SB-738004], the “%Inh” value in experiment [1] amounted to 14%; in [2], 27%; in experiment [3], 29%; in experiment [4] it was 27%; in [5] it was 14%; in experiment [6], 0%. The “%Inh” value in experiment [7] stood at 25%; in [8], 17%; in [9], 29%; in experiment [10] it was 0%; in experiment [11], 13%; in [12], 18%. The “%Inh” value is on record as 14% in experiment [13]; 1% in [14]; 3% in [15]; 43% in [16]; 0% in experiment [17]; 36% in experiment [18]. In addition, the “%Inh” value stood at 0% in [19] and 48% in experiment [20].
Turning to `Cc1cccc2c(-c3ccncc3)c(-c3ccc(F)cc3)nn12.Cl` [GW461487], the “%Inh” value in experiment [1] is on record as 0%; in experiment [2] it was 0%; in experiment [3] it was 0%; in [4], 29%; in experiment [5], 32%; in experiment [6], 0%. Moreover, the “%Inh” value was 0% in experiment [7]; 11% in experiment [8]; 3% in [9]; 0% in experiment [10]; 0% in experiment [11]; 0% in experiment [12]. Moreover, the “%Inh” value is reported as 0% in experiment [13]; 0% in experiment [14]; 0% in experiment [15]; 0% in experiment [16]; 0% in experiment [17]; 36% in experiment [18]. Also, the “%Inh” value in [19] and in experiment [20] was 0% in each case.
On to `O=C(NCC1CC1)c1ccc(-c2cc(C(=O)NC3CC3)ccc2F)cc1` [GW810445], for which the “%Inh” value in [1], in experiment [2], in experiment [3], in experiment [4], in [5] and in experiment [6] was 0% throughout. In addition, the “%Inh” value in experiment [7] is on record as 0%; in experiment [8], 0%; in experiment [9], 41%; in experiment [10] it was 0%; in [11], 0%; in experiment [12], 7%. Further, the “%Inh” value stood at 32% in experiment [13]; 0% in experiment [14]; 7% in [15]; 0% in experiment [16]; 0% in [17]; 1% in [18]. Further, the “%Inh” value in [19] and in experiment [20] was 0% throughout.
As to `Cc1ccc2c(-c3ccnc(Nc4ccc(C(F)(F)F)cc4)n3)cnn2n1` [GW819776], the “%Inh” value in [1], in [2], in experiment [3], in experiment [4], in experiment [5] and in [6] was 0% each time. Moreover, the “%Inh” value in [7] is given as 19%; in [8], 0%; in experiment [9], 21%; in [10], 0%; in experiment [11], 0%; in [12], 0%. In addition, the “%Inh” value in [13] came out at 0%; in experiment [14] it was 15%; in [15], 13%; in experiment [16] it was 0%; in experiment [17], 0%; in [18] it was 16%. Besides, the “%Inh” value in experiment [19] is listed as 0%; in experiment [20] it was 47%.
`Cn1ccc2ncnc(Oc3ccc(NC(=O)Nc4cncc(C(F)(F)F)c4)c(Cl)c3)c21`: the “%Inh” value in [1], in experiment [2], in experiment [3], in experiment [4], in [5] and in [6] was 0% throughout. In addition, the “%Inh” value in experiment [7] worked out at 0%; in experiment [8], 14%; in experiment [9] it was 0%; in experiment [10], 0%; in [11] it was 0%; in experiment [12], 51%. Moreover, the “%Inh” value was 97.7% in experiment [13]; 0% in [14]; 0% in [15]; 0% in experiment [16]; 0% in experiment [17]; 0% in [18]. Also, the “%Inh” value in [19] and in experiment [20] was 0% each time.
For `OCCn1cc(-c2cnc3nnn(Cc4ccc5ncccc5c4)c3n2)cn1`, the “%Inh” value in [1], in [2], in [3], in [4], in [5] and in experiment [6] was 0% in each case. Besides, the “%Inh” value in experiment [7] was 0%; in [8] it was 0%; in [9], 0%; in [10] it was 11%; in experiment [11], 0%; in experiment [12] it was 0%. Besides, the “%Inh” value in experiment [13] is on record as 0%; in [14] it was 0%; in experiment [15], 5%; in experiment [16], 0%; in experiment [17], 0%; in experiment [18] it was 0%. Moreover, the “%Inh” value in [19] turned out to be 0%; in experiment [20], 15%.
Turning to `Cc1ccc(C(=O)Nc2ccc(Oc3ccc4nc(NC(=O)C5CC5)cn4c3)c(F)c2)c(=O)n1-c1ccccc1`, the “%Inh” value in experiment [1] is 0%; in experiment [2], 0%; in [3], 0%; in experiment [4], 0%; in experiment [5] it was 3%; in [6], 10%. Also, the “%Inh” value in experiment [7] is given as 11%; in [8], 10%; in experiment [9], 12%; in experiment [10], 0%; in [11] it was 7%; in experiment [12] it was 0%. The “%Inh” value in experiment [13] came to 88%; in experiment [14], 1%; in experiment [15], 36%; in [16], 21%; in experiment [17], 0%; in experiment [18], 0%. Further, the “%Inh” value in experiment [19] is 0%; in [20] it was 76%.
As to `Cc1ccn2nc(-c3ccc(F)cc3)c(-c3ccncc3)c2c1.Cl` [GW457859], the “%Inh” value in experiment [1] came to 16%; in [2] it was 0%; in [3] it was 0%; in [4], 0%; in experiment [5], 15%; in experiment [6], 0%. The “%Inh” value amounted to 0% in experiment [7]; 9% in [8]; 6% in experiment [9]; 0% in experiment [10]; 24% in experiment [11]; 0% in experiment [12]. Further, the “%Inh” value is 1% in experiment [13]; 0% in experiment [14]; 2% in experiment [15]; 18% in experiment [16]; 0% in [17]; 50% in [18]. Also, the “%Inh” value stood at 0% in experiment [19] and 47% in [20].
On to `O=C(Nc1ccccc1)c1cccc(Oc2ccc3nccn3n2)c1`, for which the “%Inh” value in experiment [1] is reported as 0%; in experiment [2] it was 0%; in experiment [3], 12%; in experiment [4] it was 14%; in experiment [5], 0%; in [6], 0%. In addition, the “%Inh” value in experiment [7] is listed as 6%; in experiment [8] it was 0%; in [9], 8%; in experiment [10], 96%; in experiment [11] it was 28%; in [12], 0%. Also, the “%Inh” value came to 0% in [13]; 0% in experiment [14]; 15% in experiment [15]; 11% in experiment [16]; 6% in experiment [17]; 22% in experiment [18]. In addition, the figures for the “%Inh” value in experiment [19] and in experiment [20] were 0% and 12%, respectively.
For the compound `CC(C)c1nc(-c2cccc(NS(=O)(=O)c3ccccc3)c2)c(-c2ccnc(Nc3ccc4c(c3)CN(C)CC4)n2)s1` [GSK1649598], the “%Inh” value in experiment [1] came out at 57%; in experiment [2] it was 0%; in experiment [3] it was 0%; in experiment [4], 22%; in [5], 28%; in experiment [6] it was 0%. In addition, the “%Inh” value was 29% in experiment [7]; 23% in experiment [8]; 14% in experiment [9]; 15% in experiment [10]; 24% in [11]; 92.7% in experiment [12]. In addition, the “%Inh” value turned out to be 0% in [13]; 99.3% in experiment [14]; 99.6% in experiment [15]; 65% in experiment [16]; 44% in [17]; 93.7% in experiment [18]. In addition, the “%Inh” value is on record as 87% in experiment [19] and 78% in [20].

(Values after PMC5540273 (PLoS ONE, 2017).)
